For 40 molecules, inhibition results are on record in PubChem BioAssay.

Calls of active or inactive are those of the source. The rule behind the calls is not given here.

The target in this experiment is Pantothenate synthetase (Mycobacterium tuberculosis (strain ATCC 25618 / H37Rv)) (UniProt P9WIL5). As to the kind of experiment: Coupled enzyme confirmation of inhibitors against recombinant Mtb PanC (AID 375).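 Note: 0% = full reaction with vehicle and 100% = no enzyme background.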 The conditions noted are these: coupled enzyme assay; at 10 µM, hits give high values.
Pantothenate synthetase (Mycobacterium tuberculosis (strain ATCC 25618 / H37Rv)), sequence (P9WIL5 whole entry, looked up): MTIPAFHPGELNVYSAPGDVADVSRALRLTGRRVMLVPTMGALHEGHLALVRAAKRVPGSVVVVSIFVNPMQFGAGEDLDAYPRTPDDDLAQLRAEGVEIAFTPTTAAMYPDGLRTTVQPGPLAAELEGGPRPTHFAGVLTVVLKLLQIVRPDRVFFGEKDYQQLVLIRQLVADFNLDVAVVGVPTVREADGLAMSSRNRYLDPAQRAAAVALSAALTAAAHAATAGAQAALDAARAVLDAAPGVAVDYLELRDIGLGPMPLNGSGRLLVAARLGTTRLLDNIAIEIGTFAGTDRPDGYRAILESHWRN
Take `CCCOC(=O)C1[C@H]2C(=O)N(CCCOC)C[C@]23C=C[C@H]1O3` (stereo not given in full): the inhibition is 0% (inactive).

`Cc1ccc(S(=O)(=O)N2CCN(C(=O)N3CCOCC3)C2c2ccc(N(C)C)cc2)cc1` (stereo not given): the inhibition was 0% (inactive).

As for `Cc1cccc(-n2nnnc2SCc2csc(-c3ccccc3)n2)c1`, the inhibition was 0% (inactive).

Turning to `Cc1nn(S(=O)(=O)N2CCCCC2)c(C)c1Br`, the inhibition was 0% (inactive).

As to `O=C(CSc1ncnc2ccccc12)NCCCO`, the inhibition was 0% (inactive).

As for `CCOC(=O)CN(C)Cc1c[nH]c2ccccc12`, the inhibition is 14% (inactive).

Turning to `Cc1nc2ccc(C(=O)O)cc2c2c1CC(C)S2` (stereo not given), the inhibition is 0% (inactive).

Turning to `COc1ccc(OC)c(C(=O)c2nc3c(n2O)CCCCC3)c1`, the inhibition is 0% (inactive).

In the case of `CCc1cccc(NC(=O)CCc2nc(-c3cccs3)no2)c1`, the inhibition is 0% (inactive).

For the molecule `N#Cc1ccc(CSc2nnc(-c3ccccn3)n2-c2ccccc2)cc1`, the inhibition was 0% (inactive).

`CCCC1O[C@@H]2C[C@H]3[C@@H]4CCC5=CC(=O)C=C[C@]5(C)[C@H]4[C@@H](O)C[C@]3(C)[C@]2(C(=O)CO)O1` (stereo not given in full): the inhibition is 4% (inactive).

As for `CNCCCC1c2ccccc2C=Cc2ccccc21`, the inhibition was 0% (inactive).

With `CCOc1ccc(C(CC(=O)O)NC(=O)c2ccco2)cc1OC` (stereo not given), the inhibition was 2% (inactive).

For the molecule `Clc1cc2c(c(Cn3cnc4ccccc43)c1)OCOC2`, the inhibition is 0% (inactive).

As for `COc1nc(-c2ccc(Cl)cc2)ccc1-c1noc(-c2ccncc2)n1`, the inhibition is 4% (inactive).

As to `CCCN(CCC)CCNC(=O)c1cc2c(=O)n(C)c3ccccc3c2n1C`, the inhibition is 0% (inactive).

Turning to `Cc1cc(C)c(OCC(=O)Nc2cccc(O)c2)cc1C`, the inhibition is 0% (inactive).

Consider `CC(=O)N(CCc1ccccc1C)Cc1cc2cc3c(cc2[nH]c1=O)OCO3`, for which the inhibition was 7% (inactive).

With `C=CCNC(=O)CSc1nc2sc(C)c(C)c2c(=O)[nH]1`, the inhibition was 0% (inactive).

Regarding `Cc1ccc2[nH]c(=O)c(CN(CCCN3CCOCC3)C(=O)Nc3cccc(Cl)c3)cc2c1`, the inhibition is 0% (inactive).

For `CCOC(=O)c1sc(NC(=O)CSc2nnnn2-c2ccccc2)c(C(=O)OCC)c1C`, the inhibition was 0% (inactive).

For `CCOn1c(=O)c(=O)n(OCc2ccccc2)c2ccccc21`, the inhibition is 0% (inactive).

Take `Cc1ccc2c(c1)N(CC(=O)N1CCCCC1c1cccnc1)C(=O)CO2` (stereo not given): the inhibition was 0% (inactive).

For `COc1ccc(Cl)c(N2CCN(CCCNC(=O)Nc3ccc(C)cc3)CC2)c1`, the inhibition is 0% (inactive).

As to `Cn1c(CCNC(=O)c2ccco2)nc2cc(NC(=O)C3CCCCC3)ccc21`, the inhibition is 0% (inactive).

Consider `Cc1nc(Sc2cccn2C)c(C(F)(F)F)c(=O)[nH]1`, for which the inhibition was 0% (inactive).

On to `C=CCn1c(SCC(=O)c2ccc(OC)cc2)nnc1C(C)NC(=O)c1cccs1` (stereo not given), for which the inhibition is 0% (inactive).

Take `Cc1ccccc1C(=O)NC1CCN(CC(=O)Nc2nccs2)CC1`: the inhibition was 0% (inactive).

Turning to `CCCCc1ccc(NC(=O)C2CCCO2)cc1` (stereo not given), the inhibition is 0% (inactive).

For the molecule `Clc1ccccc1CN1CCc2sccc2C1`, the inhibition is 0% (inactive).

Regarding `Cc1ccc(C2=Nc3ccccc3NC(C)(c3ccc(C)o3)C2)o1` (stereo not given), the inhibition was 0% (inactive).

`CCN(CC)S(=O)(=O)c1ccc2oc(C(=O)N3CCOCC3)c(C)c2c1`: the inhibition was 0% (inactive).

With `CCOC(=O)c1[nH]c(C)c(C(=O)NCc2ccccn2)c1C`, the inhibition is 0% (inactive).

Consider `Cc1ccc(CC23CN4CCN(CC(C4)C2O)C3)c(C)c1` (stereo not given), for which the inhibition was 1% (inactive).

Take `COc1cccc(-n2c(SCC(=O)N3CCCC3)nc3c([nH]c4ccccc43)c2=O)c1`: the inhibition was 0% (inactive).

For the molecule `CCOC(=O)N1CCN(c2cc(=O)n(-c3ccc(OCC)cc3)c(=O)[nH]2)CC1`, the inhibition is 5% (inactive).

`CCN(CC)Cc1c(C(=O)OC)nnn1-c1nonc1N`: the inhibition is 0% (inactive).

For the molecule `COc1ccccc1C(=O)n1nc(-c2ccc(Cl)cc2)nc1N`, the inhibition was 3% (inactive).

With `COc1ccc(-n2c(Cc3cccn3C)nnc2SCC(=O)Nc2cccc(Cl)c2)cc1`, the inhibition was 2% (inactive).

Take `COc1ccc2oc(=O)c(C(=O)N3CCN(c4ccccc4F)CC3)cc2c1`: the inhibition is 0% (inactive).
